Experimental data: PubChem BioAssay (Tox21)
Results filed as inconclusive are left out. Values without a mark were called inactive. The source made the active and inactive calls. Calls come from the whole dose curve; as a rule, active = well fitted cell-killing curve with a large enough effect in the repeat runs; inconclusive = weak or mixed curves, or effect the other way; inactive = flat fitted curve, though single readings scatter.

test: qHTS assay to identify small molecule agonists of the androgen receptor (AR) signaling pathway in the presence of an antagonist - cell viability counter screen (AID 1259379); conditions: MDA-kb2 viability, CellTiter-Fluor, 16 h; series mostly up to 92.4 µM; activity change, negative = cytotoxicity: at the top concentration; note: nearly all actives have a fitted effect of over 25% in size
Text: National Center for Advancing Translational Sciences [NCATS]
NIH Chemical Genomics Center [NCGC]
U.S. Environmental Protection Agency [EPA]
National Institutes of Environmental Health Sciences [NIEHS]
National Toxicology Program [NTP]
U.S. Food and Drug Administration [FDA]
Androgen receptor (AR) is an important member of nuclear receptor family. Its signaling plays a critical role in AR-dependent prostate cancer and other androgen related diseases. Considerable attention has been given in the past decades to develop methods to study and screen for the environmental chemicals that have the potential to interfere with metabolic homeostasis, reproduction, developmental and behavioral functions. Therefore AR binding assay for screening against androgen agonists and antagonists can be used to identify potential endocrine disruptors.
MDA-kb2 cells (from ATCC, deposited by Wilson et al.) are human breast carcinoma cells that were stably transfected with a luciferase reporter gene under control of the MMTV promoter that contains response elements for both androgen receptor (AR) and glucocorticoid receptor (GR). This particular screening for measuring luciferase reporter gene activity using MDA-kb2 cells against Tox21 10K library compounds is a confirmation study on agonist mode screening in the presence of AR-antagonist compound (Nilutamide) at 3.0uM final concentration. The cytotoxicity of the compounds was tested in parallel by measuring the cell viability using CellTiter-Fluor assay system (Promega, Madison, WI) in the same wells.
Tox21 Assay Protocol Summary:
MDA-kb2 cells (cells cultured without CO2) were dispensed at 3,000 cells/well in 4uL of culture medium into white wall/solid-bottom 1536-well plates (Corning Life Sciences, Corning, NY) using a Multidrop Combi (Thermo Fisher Scientific Inc., Waltham, MA) dispenser. The assay plates were incubated at 37C and 0% CO2 for 5hr. One uL of 3.0uM (final concentration) Nilutamide or assay buffer was added using two separate tips of Flying Reagent Dispenser (FRD, Aurora Discovery, San Diego, CA). Then 23nL of compounds dissolved in DMSO at 15 concentrations and positive controls were transferred to the assay plates using a Pintool station (Wako, San Diego, CA). The assay plates were incubated at 37C and 0% CO2 for 16 hr. After 15hr incubation at 37C, 1uL/well CellTiter-Fluor reagent (Promega Corporation) was added to each well of the assay plates using FRD. After 1hr incubation at 37C and 0% CO2, the fluorescence signal was measured using a ViewLux plate reader (PerkinElmer, Shelton, CT).
% is set by controls: 0 for no effect and ±100 for the full control effect; potency is the fitted concentration of half-maximal effect.

Compound | activity change, negative = cytotoxicity | Potency
O=C(OC1CCCCC1)c1ccccc1C(=O)OC1CCCCC1 | -6.01% | –
CC[C@H]1C[C@H]2[C@@H]3CCC4=CC(=O)CC[C@@H]4[C@H]3CC[C@]2(C)[C@H]1O | -7.02% [at 42.5 µM] | –
CNP(=O)(OC)Oc1ccc(C(C)(C)C)cc1Cl (stereo not given) | -2.24% | –
C=CC(=O)NCNC(=O)C=C | 0.213% | –
C=CCOC(C)=O | -0.492% | –
ClP(Cl)(Cl)(Cl)Cl | 0.0493% | –
CCOc1ccc(C(C)(C)COCc2cccc(Oc3ccccc3)c2)cc1 | -0.906% | –
CCN(C)N=O | 3.19% | –
CC/C(=N\OC/C=C/Cl)C1=C(O)CC(C2CCOCC2)CC1=O (stereo not given) | 3.3% | –
CNC(C)Cc1ccccc1OC (stereo not given) | -4.62% [at 42.5 µM] | –
ClCc1ccccc1 | -3.4% | –
CCOc1nc(F)cc2nc(S(=O)(=O)Nc3c(Cl)cccc3Cl)nn12 | 1.44% | –
BrCCCCBr | 0.638% | –
O=Cc1ccc2c(c1)OCO2 | 0.0623% | –
CN1C(=O)C(O)N=C(c2ccccc2)c2cc(Cl)ccc21 (stereo not given) | 0.0541% | –
NNC(=O)c1cccnc1 | 1.07% | –
II | 0.888% | –
COP(=S)(OC)Oc1cc(Cl)c(I)cc1Cl | -1.69% | –
CC1Sc2c(C(=O)O)c(=O)c3cc(F)c(N4CCNCC4)cc3n21 (stereo not given) | 1.52% [at 42.5 µM] | –
OCCCBr | 0.17% | –

Compound | activity change, negative = cytotoxicity | Potency
C=CC(C)=O | 4.21% | –
C[C@]12CC[C@H]3[C@@H](CCC4=CC(=O)CC[C@@H]43)[C@@H]1CC[C@@H]2OC(=O)CCC1CCCCC1 | -1.39% [at 42.5 µM] | –
O=[N+]([O-])c1ccc(F)c([N+](=O)[O-])c1 | – | 27.6 µM (active)
CCCCCCCCOC(=O)c1ccc(C(=O)OCCCCCCCC)c(C(=O)OCCCCCCCC)c1 | 1.32% | –
O=[N+]([O-])C(Br)(CO)CO | -6.96% | –
Oc1ccc(Cl)c(Cl)c1Cl | -7.56% | –
CCC(C)(NC(=O)c1cc(Cl)c(C)c(Cl)c1)C(=O)CCl (stereo not given) | – | 61.5 µM (active)
O=S(=O)(O)C(F)(F)C(F)(F)C(F)(F)C(F)(F)F | 5.22% | –
O=C1C(Cl)C(CCl)CN1c1cccc(C(F)(F)F)c1 (stereo not given) | -2.37% | –
Clc1cc(C(Cl)(Cl)Cl)cnc1Cl | – | 24.3 µM (active)
O=C(NC(=O)c1c(F)cccc1F)Nc1ccc(OC(F)(F)C(F)OC(F)(F)F)c(Cl)c1 (stereo not given) | -0.14% [at 42.5 µM] | –
O=C=Nc1ccc(Cl)cc1 | 1.97% | –
CC(=O)c1cc2c(cc1C)C(C)(C)C(C)CC2(C)C (stereo not given) | 0.751% | –
[CH3][Sn]([CH3])([Cl])[Cl] | – | inactive
CCOP(=S)(OCC)Oc1nc(Cl)c(Cl)cc1Cl | – | inactive
[O-][Cl+]O | 1.3% | –
CCCN(CCC)c1c([N+](=O)[O-])cc(S(C)(=O)=O)cc1[N+](=O)[O-] | -13.7% | –
CC(=O)CCC(C)=O | 3.72% | –
CCOP(=S)(Oc1ccc([N+](=O)[O-])cc1)c1ccccc1 (stereo not given) | 1.75% | –
C=CC(=O)OCCCCO | -4.27% | –
